40 compounds from PubChem BioAssay (NCI) can be followed below.

The panel holds about 83,000 compounds, 20% with a hit somewhere; the sample as a whole holds those more often.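 96-well plates, one dose, 48 hours. Percent growth reported; active if below 10.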 A number with no mark means an inactive call. Active and inactive are the calls of the source.

The test system of the assay is COLO 205 colon. The assay is described as follows: NCI-60 one-dose screen, 48 h (100 = growth as untreated, 0 = no growth, -100 = all killed). The following applies: 10 µM. The procedure:
Cells are grown in 96 well plates and exposed to the test compound for 48 hours. Compounds are tested at a single concentration, which is 10^-5 M for most compounds. The reported endpoint is percent growth (GI% or GIPRCNT), where numbers from 0 - 100% represent growth inhibition, and numbers from -100% - 0 represent cell death. For example, a value of 40 represents 60% growth inhibition. A value of 0 means no net growth occurred over the course of the experiment. A value of -40 indicates 40% of cells at the beginning of the experiment died by the end of the experiment. A value of -100 means all cells are dead at the end of the experiment.
NCI-60 Human Tumor Cell Lines Screen was performed using the standard one-dose NCI protocol, which is described in more detail at https://dtp.cancer.gov/discovery_development/nci-60/default.htm.
Compounds with GIPRCNT values below 10 were considered active. Activity score was based on GIPRCNT using the following formula: […]
Score is 0 for GIPRCNT values of 100 or above, 50 for GIPRCNT values of 0, and 100 for GIPRCNT values of -100.
`COc1cc(CCN=Cc2ccccc2O)c([N+](=O)[O-])cc1OC`: the growth is 110%.
With `Cc1c(C(=O)O)c(=O)n(-c2ccccc2)n1C` the figure was 110%; with `CCC(=O)Oc1ccc(OC)cc1`, 110%; with `O=[N+]([O-])c1cccc(C(F)(F)F)c1`, 108%.
On to `Cc1cc(=O)cc(C)n1-c1ccccc1`, for which the growth is 106%.
With `FC(F)(F)c1ccc2c(c1)N(CCCN1CCN(C3CC3)CC1)c1ccccc1S2` the figure was 79.9%; with `CCN=c1cc2sc3cc(NCC)c(C)cc3nc-2cc1C`, -25.8% (active); with `O=[N+]([O-])c1ccc(O)c(S(=O)(=O)O)c1`, 122%.
For `CC1OC(Oc2c(-c3ccc(O)c(O)c3)oc3cc(O)cc(O)c3c2=O)C(O)C(O)C1O` (stereo not given), the growth is 104%.
With `CCCC(C)OCC(=O)O` (stereo not given) the figure was 108%; with `C=CCOC(=O)C(=O)OCC=C`, 111%.
Regarding `Cc1cccc(CO)c1`, the growth is 105%.
With `O=C(O)CSCSCC(=O)O` the figure was 100%; with `C/C(=C\c1cc(Cl)ccc1OCC(=O)O)[N+](=O)[O-]`, 115%; with `Cc1ccc(C(=O)c2ccccc2)c(C)c1`, 109%.
As to `COc1ccc(C)cc1OC`, the growth was 113%.
With `COCCOCCCl` the figure was 107%; with `Nc1ncnc2c1nc(N)n2C1OC(CO)C(O)C1O` (stereo not given), -86.8% (active); with `N#Cc1ccc(NC(=O)Nc2cccc(C#N)c2)cc1`, 160%.
With `CC(=O)/C(Cc1ccccc1)=N/O` the figure was 97.9%.
Regarding `Cc1cc(O)ccc1O`, the growth was 120%.
With `CN(C)C(C)(C)CC(C)(C)C` the figure was 106%; with `O=C1C=C(O)C(=O)C=C1O`, 94.1%.
With `N#CCCc1ccc(O)cc1` the figure was 114%; with `CC(=O)OC(OC(C)=O)C1CCCO1` (stereo not given), 105%.
With `COC(=O)/C=C/C(=O)NC(N)=O` the figure was 105%; with `CC(=Nc1ccccc1)C1=C(O)C(Cc2cccc(F)c2)NC1=O` (stereo not given), -55.5% (active).
As for `CCCCC(CC)COC(C)=O` (stereo not given), the growth is 100%.
Take `O=C(O)c1cc([N+](=O)[O-])ccc1Cl`: the growth was 107%.
Turning to `Cc1ccncc1C(N)=O`, the growth was 124%.
With `CCCCC1(CC)COC(CCC)OC1` (stereo not given) the figure was 114%; with `CCOC(=O)/C(=C/c1ccc(OC)cc1)N(CC)CC`, 115%; with `CC(=O)OCC1OC(OC2=C(CC=C(C)C)C(=O)c3ccccc3C2=O)C(OC(C)=O)C(OC(C)=O)C1OC(C)=O` (stereo not given), 66%.
With `COc1cccc(Sc2ccc([N+](=O)[O-])c3no[n+]([O-])c23)c1` the figure was -42.2% (active); with `O=C(Cc1ccc(OCc2ccccc2)cc1)NCc1ccc2c(c1)OCO2`, 85.5%.
As for `Cc1ccc(Cl)cc1NC(=O)N(C)CCO`, the growth was 144%.
With `O=[N+]([O-])c1ccc(N=Nc2ccc(O)c3ccccc23)cc1` the figure was 88.5%.
With `c1ccc(Cc2ccccc2)cc1` the figure was 125%; with `C#Cc1cccc(NC(=O)c2ccc(Cl)cc2Cl)c1`, 128%.
With `O=c1cc(-c2ccccc2)nc2cc(-c3ccco3)[nH]n12` the figure was 95.6%.
